This note sets out measurements from PubChem BioAssay.

Assay [1] is described as follows: yeast TOR pathway RPL19A-GFP modulators, primary screen, cell-based, S. cerevisiae, multiplex flow cytometry (AID 1862; in the data active means percent of DMSO control GFP below about 86%;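 further: lower values mimic rapamycin by blocking the RPL19A rise seen in DMSO cells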). Conditions: S. cerevisiae RPL19A-GFP strain, flow cytometry fluorescence, 3 h; at 10 µM; stronger effect = lower value. A general note: Flow cytometry measures light scatter and fluorescence of single cells or particles in a stream.
Assay [2] can be described thus: modulators of CIT2-GFP expression in yeast, primary screen, S. cerevisiae, GFP fusion, multiplex flow cytometry (AID 1870;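 active means percent response above a set limit, the screen-wide mean plus 3 SD, cut at about 130% in these data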;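 further: barcoded CIT2-GFP strain pooled with four other GFP strains with rapamycin as positive control; median GFP fluorescence per well over plate mean of DMSO wells so 100% = DMSO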). The conditions noted are these: 3 h, at 10 µM, stronger effect = higher value.
Assay [3] in a line: modulators of LAP4-GFP expression in yeast, primary screen, S. cerevisiae, multiplex flow cytometry (AID 1873;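 active means GFP signal, as percent of the solvent control, above the screen mean plus 3 SD, about 149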). Conditions: 3 h, at 10 µM, stronger effect = higher value.
Assay [4] is described as follows: modulators of AGP1-GFP expression in yeast TOR pathway, primary screen, cell-based, multiplex flow cytometry, S. cerevisiae (AID 1887;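 active means GFP signal above the screen-wide mean plus 3 SD, that is over about 124.5% of the solvent control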;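 further: AGP1-GFP fusion strain of S. cerevisiae within a five-strain barcoded multiplex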). The conditions noted are these: 3 h, at 10 µM, stronger effect = higher value.
Assay [5] is described as follows: inhibitors of CD8+ T cell-vesicle binding, pilot screen, LFA-1/ICAM-1 modulator project, MLPCN validation set, flow cytometry (AID 2523;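 active means response below a set limit, under 55% cells CD8-positive and vesicle-bound, and CD8 cells' 90th-percentile brightness under 279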;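 on vesicle binding response: mean PE anti-B7-1 fluorescence of CD8+ cells relative to row control; 100% = QL9-loaded vesicles with DMSO vehicle in the same plate row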). The conditions noted are these: 2C mouse CD8+ T cells, at 7 µM, stronger effect = lower value; double positive events: measured here: CD8+/vesicle+ event percentage.
The target of assay [6] is Integrin beta-1 (Homo sapiens) + Integrin alpha-4 (Homo sapiens) (UniProt P13612+P05556). Briefly: inhibition of HUTS-21 binding to VLA-4, pilot screen, VLA-4 allosteric modulator project, U937 cells, HUTS-21 mAb, flow cytometry, validation set (AID 2674;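 active means inhibition above 50%, about 3 SD of the validation set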;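 further: antibody binding induced by the VLA-4 ligand LDV present at three times its Kd; 0% = LDV ligand with antibody and no compound and 100% = antibody without LDV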). The conditions noted are these: HUTS-21 LIBS mAb binding, at 6.7 µM, stronger effect = higher value, binding induced by LDV ligand.

A short description of assay [7]: superoxide lowering in aged yeast cells, pilot screen, validation compound set (AID 2706;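 active means superoxide response below 65% of plate, a cut near 3 SD across the whole screen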;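 further: yeast exposed to compound for one week at 30 degrees C before staining; 100% = mean of all compound wells on the same plate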). Conditions: S. cerevisiae aging, superoxide DHE fluorescence; at 10 µM, stronger effect = lower value.
Assay [8] deals with Beta-adrenergic receptor kinase 1 (Homo sapiens) (UniProt P25098). Briefly: GRK2 binders displacing RNA aptamer, biochemical, validation, human GRK2, bead flow cytometry (AID 488806;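 active means aptamer binding inhibition above 30%, about 3 SD of noise from non-fluorescent compounds; inactive means inhibition at or below 30%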). The conditions noted are these: bead-bound GRK2, FAM-aptamer displacement, at 10 µM, stronger effect = higher value.
Assay [9] concerns the target Beta-2 adrenergic receptor (Homo sapiens) (UniProt P07550). The assay is described as follows: beta2AR agonists driving receptor internalization, pilot screen, cell-based, FAP fluorogen, flow cytometry, validation set (AID 504459;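 active means percent response above 42, roughly 3 SD of non-fluorescent test compounds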;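 further: agonist-driven loss of surface beta2AR via internalization measured by FAP dye flow cytometry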). The conditions noted are these: Am2.2-beta2AR cells, FAP surface receptor flow cytometry; at 10 µM; stronger effect = higher value.
Assay [10] deals with AP-2 complex subunit beta (Homo sapiens) (UniProt P63010). The assay is described as follows: inhibitors of arrestin peptide binding to AP2, pilot screen, biochemical, validation set, GST-AP2 beads, flow cytometry (AID 504541;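 active means inhibition above 54%, about 3 SD of non-fluorescent compounds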;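 further: AP2 carries R879A mutation and is captured from E. coli lysate; bead-bound FITC arrestin peptide fluorescence measuring arrestin peptide binding to AP2; 0% = DMSO wells and 100% = excess unlabeled arrestin peptide control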). Conditions: FITC arrestin peptide, at 10 µM, stronger effect = higher value, AP2 beta2 appendage fragment, R879A mutant.
Assay [11] can be described thus: yeast V-ATPase proton transport modulators, S. cerevisiae, pHLuorin, HTS validation (AID 504600; in the data active means response above about 15%;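 further: plate controls were DMSO for no effect and reference compound for full effect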). Conditions: S. cerevisiae pHLuorin cytosolic pH, at 10 µM, stronger effect = higher value.
Assay [12] concerns anti-desmoglein-3 scFv antibody binding to human DSG3. Briefly: inhibitors of anti-DSG3 scFv binding to DSG3, pilot screen, biochemical, validation compound set, bead-based, flow cytometry (AID 588368;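 active means binding below the plate cutoff, the plate median minus 3 SD, with a reading above zero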;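 further: signal is the median channel fluorescence of bead-bound GFP antibody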). Conditions: Protein G beads, DSG3-Fc, scFv-GFP binding, at 10 µM, stronger effect = lower value.
Assay [13] can be described thus: inhibitors of fungal efflux pumps CDR1, CDR2, MDR1, pilot screen, validation compound set, multiplex, phenotypic (AID 588506).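 Further: Nile Red retained in cells so higher fluorescence means more efflux inhibition; 0 = negative control wells and 1 = enniatin B 25 µM full block.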 Conditions: S. cerevisiae pump-expressing triplex, Nile Red efflux flow cytometry; at 10 µM; stronger effect = higher value; the pumps come from Candida albicans.
For assay [14], the target named is ATP-binding cassette sub-family B member 6 (Homo sapiens) (UniProt Q9NP58). The assay is described as follows: ABCB6 transporter inhibitors, pilot screen, K562-ABCB6 cells, flow cytometry, validation set (AID 588550;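 active means inhibition above the screen-wide mean plus 3 SD, about 51%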;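 further: 0% = DMSO wells and 100% = benzethonium chloride 70 µM positive control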). Conditions: K562-ABCB6 porphyrin accumulation, 1 h, at 10 µM, stronger effect = higher value.
Assay [15] in a line: promoters of myeloid differentiation in arrested cells, primary screen, cell-based, GFP/MAC1 double positive, flow cytometry, validation set (AID 588685;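 active means differentiation response of at least 50%, scaled between solvent and reference control, from cells with both markers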;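 further: compound exposure lasts four days before antibody staining and flow analysis; 0% = DMSO wells and 100% = 5 µM fulvestrant positive control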). Conditions: ER-HoxA9 marrow cells, stronger effect = higher value, normalized: vehicle 0, fulvestrant 100.
Assay [16] in a line: modulators of MEP2-GFP levels in yeast, primary screen, S. cerevisiae, multiplex flow cytometry (AID 1867;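 active means GFP response, as percent of the DMSO control, above the screen-wide mean plus 3 SD, about 139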;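 further: median GFP channel fluorescence of barcode-gated MEP2-GFP cells measured by flow cytometry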). The conditions noted are these: S. cerevisiae MEP2-GFP strain, 3 h, at 10 µM, stronger effect = higher value, 100% means same as DMSO wells.

Inconclusive results are not listed. Calls of active or inactive are those of the source.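 How the source made its calls, unless noted: active means efflux inhibition above 0.42, the validation set average plus 4 SD; inconclusive means no clear call, values can overlap the other calls; inactive means the rest.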

ATP-binding cassette sub-family B member 6 (Homo sapiens), sequence (Q9NP58 whole entry, looked up): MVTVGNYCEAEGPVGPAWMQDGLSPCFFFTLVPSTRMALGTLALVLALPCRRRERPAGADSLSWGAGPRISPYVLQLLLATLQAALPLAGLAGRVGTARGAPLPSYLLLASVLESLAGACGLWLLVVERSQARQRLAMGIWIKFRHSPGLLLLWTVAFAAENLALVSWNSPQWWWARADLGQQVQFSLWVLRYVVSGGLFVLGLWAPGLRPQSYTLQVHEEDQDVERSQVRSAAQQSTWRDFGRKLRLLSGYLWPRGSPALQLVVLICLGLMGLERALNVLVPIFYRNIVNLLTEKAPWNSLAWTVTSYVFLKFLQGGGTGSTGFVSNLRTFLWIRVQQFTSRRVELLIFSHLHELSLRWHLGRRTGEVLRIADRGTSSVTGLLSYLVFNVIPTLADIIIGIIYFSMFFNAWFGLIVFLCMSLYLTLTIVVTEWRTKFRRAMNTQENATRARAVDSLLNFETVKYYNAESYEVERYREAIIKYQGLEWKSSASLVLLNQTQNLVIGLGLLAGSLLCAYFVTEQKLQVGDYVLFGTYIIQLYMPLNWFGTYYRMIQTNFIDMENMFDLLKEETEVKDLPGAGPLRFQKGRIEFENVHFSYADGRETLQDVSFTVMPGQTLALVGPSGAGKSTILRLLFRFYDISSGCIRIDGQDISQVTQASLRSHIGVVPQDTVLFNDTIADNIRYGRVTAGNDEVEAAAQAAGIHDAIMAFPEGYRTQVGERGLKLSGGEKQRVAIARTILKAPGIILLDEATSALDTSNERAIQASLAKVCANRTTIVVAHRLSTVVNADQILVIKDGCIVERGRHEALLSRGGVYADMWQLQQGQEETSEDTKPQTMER
Beta-adrenergic receptor kinase 1 (Homo sapiens), sequence (P25098 whole entry, looked up): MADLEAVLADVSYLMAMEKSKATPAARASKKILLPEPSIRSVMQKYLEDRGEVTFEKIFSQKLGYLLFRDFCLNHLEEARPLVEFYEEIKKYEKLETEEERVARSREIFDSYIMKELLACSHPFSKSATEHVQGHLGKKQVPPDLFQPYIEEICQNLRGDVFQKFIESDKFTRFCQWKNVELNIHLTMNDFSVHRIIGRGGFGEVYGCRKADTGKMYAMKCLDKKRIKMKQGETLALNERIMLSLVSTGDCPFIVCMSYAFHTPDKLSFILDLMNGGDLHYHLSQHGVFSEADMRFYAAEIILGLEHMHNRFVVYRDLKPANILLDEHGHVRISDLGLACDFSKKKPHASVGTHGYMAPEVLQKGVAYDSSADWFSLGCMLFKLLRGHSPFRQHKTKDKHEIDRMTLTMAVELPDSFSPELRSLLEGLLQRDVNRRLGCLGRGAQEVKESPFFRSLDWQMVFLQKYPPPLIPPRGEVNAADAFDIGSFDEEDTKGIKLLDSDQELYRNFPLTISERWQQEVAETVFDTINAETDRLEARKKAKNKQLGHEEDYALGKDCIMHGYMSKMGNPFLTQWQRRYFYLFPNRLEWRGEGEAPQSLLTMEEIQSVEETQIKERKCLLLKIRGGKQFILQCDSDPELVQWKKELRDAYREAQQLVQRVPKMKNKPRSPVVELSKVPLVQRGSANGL
Integrin beta-1 (Homo sapiens) + Integrin alpha-4 (Homo sapiens), sequence (P05556 whole entry, looked up): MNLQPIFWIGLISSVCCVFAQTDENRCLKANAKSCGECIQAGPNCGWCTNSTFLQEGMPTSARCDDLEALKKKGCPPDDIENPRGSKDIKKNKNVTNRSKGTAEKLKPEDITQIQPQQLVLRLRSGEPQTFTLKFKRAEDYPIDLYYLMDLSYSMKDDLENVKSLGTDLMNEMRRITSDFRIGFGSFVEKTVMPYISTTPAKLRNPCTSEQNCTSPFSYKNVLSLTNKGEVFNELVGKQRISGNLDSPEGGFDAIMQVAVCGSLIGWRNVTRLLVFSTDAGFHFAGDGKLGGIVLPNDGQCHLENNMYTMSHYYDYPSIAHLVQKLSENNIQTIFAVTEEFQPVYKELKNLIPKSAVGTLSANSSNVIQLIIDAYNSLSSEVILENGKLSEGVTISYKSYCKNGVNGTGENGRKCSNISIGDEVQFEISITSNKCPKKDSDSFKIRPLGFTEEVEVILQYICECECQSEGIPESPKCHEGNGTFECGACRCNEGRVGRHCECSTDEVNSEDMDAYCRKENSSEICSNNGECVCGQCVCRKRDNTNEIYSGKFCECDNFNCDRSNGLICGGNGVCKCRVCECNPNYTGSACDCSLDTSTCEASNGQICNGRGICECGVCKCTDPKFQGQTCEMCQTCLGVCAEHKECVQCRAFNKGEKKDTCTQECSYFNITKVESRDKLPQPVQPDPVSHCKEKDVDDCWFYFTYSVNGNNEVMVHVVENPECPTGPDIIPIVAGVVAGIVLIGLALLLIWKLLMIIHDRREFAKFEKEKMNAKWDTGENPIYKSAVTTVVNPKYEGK
Integrin beta-1 (Homo sapiens) + Integrin alpha-4 (Homo sapiens), sequence (P13612 whole entry, looked up): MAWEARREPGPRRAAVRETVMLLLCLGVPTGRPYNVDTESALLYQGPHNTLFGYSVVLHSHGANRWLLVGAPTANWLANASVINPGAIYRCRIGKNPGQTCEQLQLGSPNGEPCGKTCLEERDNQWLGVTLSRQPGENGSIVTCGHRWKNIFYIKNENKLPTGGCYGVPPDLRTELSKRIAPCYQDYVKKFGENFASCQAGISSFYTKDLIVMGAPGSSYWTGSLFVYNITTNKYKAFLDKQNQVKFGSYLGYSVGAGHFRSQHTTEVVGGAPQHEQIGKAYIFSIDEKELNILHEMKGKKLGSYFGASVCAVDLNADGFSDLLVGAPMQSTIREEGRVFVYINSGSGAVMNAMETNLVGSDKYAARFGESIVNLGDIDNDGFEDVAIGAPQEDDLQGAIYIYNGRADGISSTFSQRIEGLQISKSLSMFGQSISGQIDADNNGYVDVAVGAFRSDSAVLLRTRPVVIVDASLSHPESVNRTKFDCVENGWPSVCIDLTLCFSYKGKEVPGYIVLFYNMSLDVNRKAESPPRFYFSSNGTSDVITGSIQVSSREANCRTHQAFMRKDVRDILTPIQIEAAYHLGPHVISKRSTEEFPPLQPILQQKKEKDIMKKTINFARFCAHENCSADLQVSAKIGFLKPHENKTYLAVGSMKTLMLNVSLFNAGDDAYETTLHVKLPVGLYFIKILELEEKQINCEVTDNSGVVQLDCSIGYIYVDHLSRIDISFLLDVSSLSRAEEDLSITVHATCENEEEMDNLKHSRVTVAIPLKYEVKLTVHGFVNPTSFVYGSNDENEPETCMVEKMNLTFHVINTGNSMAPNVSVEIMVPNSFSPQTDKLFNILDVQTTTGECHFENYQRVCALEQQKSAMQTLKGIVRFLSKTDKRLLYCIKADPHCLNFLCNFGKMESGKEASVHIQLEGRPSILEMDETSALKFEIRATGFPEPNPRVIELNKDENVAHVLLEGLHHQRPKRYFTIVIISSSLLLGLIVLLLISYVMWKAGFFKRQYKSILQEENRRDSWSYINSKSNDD
AP-2 complex subunit beta (Homo sapiens), sequence (P63010 whole entry, looked up, the tested form may be a part, one chain of several): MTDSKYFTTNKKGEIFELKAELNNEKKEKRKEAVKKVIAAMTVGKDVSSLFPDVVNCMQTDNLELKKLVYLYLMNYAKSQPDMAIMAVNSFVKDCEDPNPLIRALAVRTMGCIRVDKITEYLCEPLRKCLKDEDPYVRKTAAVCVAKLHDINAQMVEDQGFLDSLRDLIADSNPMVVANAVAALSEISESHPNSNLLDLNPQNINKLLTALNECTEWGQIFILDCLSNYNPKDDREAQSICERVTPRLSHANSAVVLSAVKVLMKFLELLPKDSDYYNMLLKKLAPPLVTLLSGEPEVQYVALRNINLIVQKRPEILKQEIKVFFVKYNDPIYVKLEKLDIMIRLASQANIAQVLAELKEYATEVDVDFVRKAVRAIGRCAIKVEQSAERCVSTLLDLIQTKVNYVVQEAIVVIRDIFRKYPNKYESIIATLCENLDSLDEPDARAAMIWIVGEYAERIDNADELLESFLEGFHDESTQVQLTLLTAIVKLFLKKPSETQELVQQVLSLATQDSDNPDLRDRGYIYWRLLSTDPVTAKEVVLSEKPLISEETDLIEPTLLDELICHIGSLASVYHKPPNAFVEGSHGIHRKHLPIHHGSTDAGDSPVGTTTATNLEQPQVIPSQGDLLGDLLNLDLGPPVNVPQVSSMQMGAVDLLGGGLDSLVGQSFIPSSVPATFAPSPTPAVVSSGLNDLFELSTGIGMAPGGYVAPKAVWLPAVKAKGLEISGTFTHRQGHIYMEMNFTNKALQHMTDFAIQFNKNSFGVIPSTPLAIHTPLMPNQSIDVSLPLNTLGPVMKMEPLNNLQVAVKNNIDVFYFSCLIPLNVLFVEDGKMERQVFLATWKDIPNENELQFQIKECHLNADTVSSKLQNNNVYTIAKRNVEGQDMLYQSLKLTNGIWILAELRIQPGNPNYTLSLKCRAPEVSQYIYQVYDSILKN
Beta-2 adrenergic receptor (Homo sapiens), sequence (P07550 whole entry, looked up): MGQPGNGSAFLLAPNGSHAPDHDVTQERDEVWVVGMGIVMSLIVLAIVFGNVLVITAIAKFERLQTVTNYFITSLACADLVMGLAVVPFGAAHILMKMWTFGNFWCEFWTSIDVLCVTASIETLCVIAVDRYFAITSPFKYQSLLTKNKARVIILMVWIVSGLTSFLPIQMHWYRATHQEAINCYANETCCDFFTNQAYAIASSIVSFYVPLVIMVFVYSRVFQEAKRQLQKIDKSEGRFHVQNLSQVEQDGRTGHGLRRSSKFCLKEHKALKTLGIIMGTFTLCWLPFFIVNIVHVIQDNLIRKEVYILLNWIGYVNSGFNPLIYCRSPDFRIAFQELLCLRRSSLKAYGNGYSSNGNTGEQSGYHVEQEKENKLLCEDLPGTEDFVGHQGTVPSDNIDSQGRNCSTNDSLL

The inhibition is the relative decrease from the control value, in per cent. Take `Cc1cc(C)c2c(CCl)cc(=O)oc2c1`: the percent of DMSO control GFP in [1] is 98.7% (inactive). Further, the percent response of DMSO control in assay [2] is 107% (inactive). For the same compound, in assay [3], the GFP response vs DMSO was 127% (inactive). Besides, the GFP response, % of DMSO in assay [4] was 115% (inactive). This compound yielded a double positive events in [5] of 60.3%. Besides, the vesicle binding response in [5] is 174% (inactive). The figures for the inhibition in assay [6], in assay [10] and in assay [14] were 33.8% (inactive), 2.3% (inactive) and 4% (inactive), respectively. The superoxide response (% of plate) in assay [7] was 93% (inactive). In addition, the aptamer binding inhibition in [8] was -2% (inactive). Moreover, the results for the response in assay [9] and in assay [11] were -0.73% (inactive) and 63.9% (active), respectively. The binding (% of control) in assay [12] was 96.2% (inactive). The efflux inhibition (fraction of control) in assay [13] is 0.08 (inactive). For the same compound, the differentiation response in assay [15] is 4.86% (inactive).

Turning to `CC(=O)OC[C@H]1O[C@@H](n2ncc(=O)[nH]c2=O)[C@H](OC(C)=O)[C@@H]1OC(C)=O`, the percent of DMSO control GFP in [1] is 94.8% (inactive). In addition, the GFP response vs DMSO in assay [16] is 114% (inactive); in [3], 78.1% (inactive). The percent response of DMSO control in assay [2] is 119% (inactive). In [5], this compound yielded a double positive events of 53.4%. Also, the vesicle binding response in assay [5] was 78.5% (active). In addition, the results for the inhibition in [6], in assay [10] and in assay [14] were 5.49% (inactive), -6.69% (inactive) and -40% (inactive), respectively. For the same compound, in assay [7], the superoxide response (% of plate) was 105% (inactive). The aptamer binding inhibition in [8] was 6% (inactive). The response in assay [9] is -6.75% (inactive); in [11] it was -0.17% (inactive). Besides, the binding (% of control) in [12] is 109% (inactive). Further, the efflux inhibition (fraction of control) in assay [13] was -0.13 (inactive). Further, the differentiation response in assay [15] is 20.5% (inactive).

In the case of `COc1cc(C2C(C(=O)c3ccc(C)o3)=C(O)C(=O)N2Cc2cccnc2)ccc1O` (stereo not given), the percent of DMSO control GFP in assay [1] was 102% (inactive). The GFP response vs DMSO in [16] was 119% (inactive); in assay [3], 81.4% (inactive). Also, the percent response of DMSO control in assay [2] is 106% (inactive). Besides, the double positive events in assay [5] was 68.3%. Besides, the vesicle binding response in assay [5] was 171% (inactive). Besides, the inhibition in [6] was 2.58% (inactive); in assay [10] it was -5.82% (inactive); in assay [14], 9% (inactive). Moreover, the superoxide response (% of plate) in assay [7] is 110% (inactive). In assay [8], the aptamer binding inhibition was 2% (inactive). Moreover, the response is -8.26% (inactive) in assay [9] and 4.05% (inactive) in [11]. The binding (% of control) in assay [12] was 99.4% (inactive). Further, the efflux inhibition (fraction of control) in assay [13] is 0.34 (inactive). In assay [15], the differentiation response is -0.82% (inactive).

As to `O=C1C2C3C=CC(C4CC34)C2C(=O)N1/N=C/c1ccc(-c2ccc([N+](=O)[O-])cc2)o1` (stereo not given), in assay [1], the percent of DMSO control GFP is 103% (inactive). Besides, the percent response of DMSO control in assay [2] is 101% (inactive). For the same compound, the GFP response vs DMSO in assay [3] was 85.4% (inactive). For the same compound, the GFP response, % of DMSO in assay [4] was 87.7% (inactive). The compound also came in with a double positive events in [5] of 57.9%. Besides, the vesicle binding response in assay [5] is 153% (inactive). Further, the inhibition is -0.43% (inactive) in assay [6], 14.3% (inactive) in [10] and 7% (inactive) in assay [14]. The superoxide response (% of plate) in assay [7] is 95.5% (inactive). For the same compound, in assay [8], the aptamer binding inhibition was 4% (inactive). The results for the response in assay [9] and in [11] were 25.8% (inactive) and 1.6% (inactive), respectively. The binding (% of control) in assay [12] was 102% (inactive). Moreover, the efflux inhibition (fraction of control) in assay [13] is 0.19 (inactive). The differentiation response in assay [15] is 0% (inactive).

Take `Cc1ccccc1OCC(O)CN1CCN(C)CC1` (stereo not given): in [1], the percent of DMSO control GFP is 97.9% (inactive). Further, the GFP response vs DMSO in assay [16] was 115% (inactive); in [3] it was 75.9% (inactive). Also, the percent response of DMSO control in [2] was 112% (inactive). Further, the double positive events in assay [5] turned out to be 62.9%. Moreover, the vesicle binding response in assay [5] is 193% (inactive). In addition, the inhibition in assay [6] is 4.52% (inactive); in assay [10] it was 5.62% (inactive); in [14] it was 7% (inactive). Besides, in assay [7], the superoxide response (% of plate) is 107% (inactive). For the same compound, in [8], the aptamer binding inhibition is 3% (inactive). In addition, the response was -6.23% (inactive) in [9] and -0.77% (inactive) in assay [11]. Further, the binding (% of control) in assay [12] was 103% (inactive). Besides, in assay [13], the efflux inhibition (fraction of control) was 0.27 (inactive). Further, in [15], the differentiation response was -2.46% (inactive).
